These results are taken from PubChem BioAssay (EPA / NIEHS).

Where “and” joins values, the source holds several entries; their conditions need not be identical. Equal entries are not always repeated. Records with an inconclusive call do not appear. Calls of active or inactive are those of the source. The calls were made as follows, unless noted: active = hit-call score of the fitted dose curve at least 0.9, where 1 is the maximum; inactive = score below 0.9.

Experiment [1] in a line: ACEA_ER_80hr: ACEA Biosciences xCELLigence Real-Time Cell Analysis on Estrogen Receptor Agonism for Proliferation (AID 2282667; active = hit-call score of the fitted dose curve at least 0.9, where 1 is the maximum). To be noted: T47D proliferation, impedance (xCELLigence), 80 h. In outline: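 Real-time impedance growth kinetics of human T-47D breast cells read 80 h after dosing, gain-of-signal fitted relative to DMSO. Compounds: 1:4 serial series, top final concentration 100 uM, n = 2.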

The nature of experiment [2]: APR_HepG2_CellLoss_1hr: Apredica 1-hour HepG2 Assay for Cell Loss (AID 2282668).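 Also: curves fitted both ways against DMSO so gain or loss of cells counts.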 To be noted: high-content imaging. In outline: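 Cell number comes from high-content imaging of Hoechst-labelled nuclei in fixed HepG2 cells. Cells were exposed for 1 h to ten concentrations from 0.39 to 200 uM in 0.5% DMSO. Gain or loss was fitted against DMSO controls.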
Experiment [3] can be described thus: APR_HepG2_MicrotubuleCSK_1hr: Apredica 1-hour HepG2 Assay for Microtubule CSK Stabilty (AID 2282669). To be noted: HepG2 microtubule cytoskeleton imaging, actives raise or lower the signal. Put shortly:
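Alpha-tubulin immunofluorescence, imaged by automated high-content microscopy with Hoechst nuclear segmentation, measured cytoskeletal change after 1 h dosing of HepG2 at 0.39–200 uM in 0.5% DMSO. Activity fitted in both directions relative to DMSO.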

Experiment [4] can be described thus: APR_HepG2_NuclearSize_1hr: Apredica 1-hour HepG2 Assay for Nuclear Size (AID 2282670). To be noted: high-content imaging, actives raise or lower the signal. In outline: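 Nuclear size measured by high-content imaging of Hoechst 33342 nuclear stain after formaldehyde fixation; human HepG2 line exposed 1 hr to compounds at 0.39–200 uM in 0.5% DMSO, with bidirectional curve fitting relative to DMSO.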

Experiment [5] is described as follows: APR_HepG2_p53Act_1hr: Apredica 1-hour HepG2 Assay for p53 Activation (AID 2282671). To be noted: high-content imaging, actives raise or lower the signal. In outline:
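After 1 h exposure (0.39–200 uM, 0.5% DMSO final, duplicates), fixed HepG2 cells were labelled with anti-p53 antibody plus Hoechst nuclear stain. Fluorescence quantified by automated 20x imaging; changes fitted in both directions against DMSO.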

Experiment [6] is described as follows: APR_HepG2_CellCycleArrest_24hr: Apredica 24-hour HepG2 Assay for Cell Cycle Arrest (AID 2282905).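 Also: cell cycle arrest scored as ratio of 2N to 4N nuclear DNA content.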 To be noted: imaging, actives raise or lower the signal. Put shortly:
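After 24 h exposure at 0.39–200 uM in 0.5% DMSO, fixed cells received Hoechst 33342 staining. Imaging quantified per-nucleus DNA content; gain or loss fitted against DMSO controls.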

The nature of experiment [7]: APR_HepG2_NuclearSize_24hr: Apredica 24-hour HepG2 Assay for Nuclear Size (AID 2282907). To be noted: high-content imaging, actives raise or lower the signal. In outline:
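Nuclear size from Hoechst 33342-stained, formaldehyde-fixed HepG2 nuclei imaged by high-content microscopy, after 24 h dosing at ten concentrations from 0.39 to 200 uM in 0.5% DMSO; gain or loss relative to DMSO baseline.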

Experiment [8] can be described thus: APR_HepG2_CellLoss_24hr: Apredica 24-hour HepG2 Assay for Cell Loss (AID 2282908).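 As to AC50: fit in both directions so a hit may be cell loss or gain.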 To be noted: high-content imaging. Put shortly:
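Nuclei stained with Hoechst 33342 after formaldehyde fixation (3.7%) were imaged at 20x to count cells. Exposure lasted 24 hr, at ten concentrations from 0.39 to 200 uM in duplicate, with 0.5% v/v DMSO. Fit bidirectional, relative to DMSO.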

Experiment [9] is described as follows: APR_HepG2_MicrotubuleCSK_24hr: Apredica 24-hour HepG2 Assay for Microtubule CSK Stabilty (AID 2282909). To be noted: HepG2 microtubule cytoskeleton imaging, actives raise or lower the signal. Put shortly: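 Fixed HepG2 cells were stained for alpha-tubulin and imaged after 24 hr exposure to ten concentrations spanning 0.39–200 uM in 0.5% DMSO. Signal change was fitted in both directions relative to DMSO; taxol was the positive control.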

Experiment [10] in a line: APR_HepG2_MitoticArrest_24hr: Apredica 24-hour HepG2 Assay for Mitotic Arrest (AID 2282910). To be noted: high-content imaging, actives raise or lower the signal. Put shortly: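 HepG2, 24 hr dosing, 0.39–200 uM, 0.5% DMSO final. Formaldehyde-fixed, Triton-permeabilised, anti-phospho-histone H3 plus Hoechst. ArrayScan imaging at 20x; bidirectional fit vs DMSO baseline.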

A short description of experiment [11]: APR_HepG2_MitoMembPot_24hr: Apredica 24-hour HepG2 Assay for Mitochondrial Membrane Potential (AID 2282911). To be noted: imaging, actives raise or lower the signal. In outline: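 Mitochondrial membrane potential imaged via MitoTracker Red CMXRos (250 nM, 30 min pre-fixation) in fixed HepG2 cells with Hoechst nuclear identification. Ten concentrations 0.39–200 uM, 24 h treatment, 0.5% DMSO; CCCP as positive control.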

The nature of experiment [12]: APR_HepG2_MitoMass_24hr: Apredica 24-hour HepG2 Assay for Mitochondrial Mass (AID 2282912). To be noted: high-content imaging, actives raise or lower the signal. Put shortly: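 Endpoint is MitoTracker Red CMXRos (250 nM, 30 min, pre-fixation) intensity from 20x high-content imaging, nuclei located by Hoechst. Human HepG2 cells received ten concentrations from 0.39 to 200 uM in 0.5% DMSO for 24 hr, duplicate wells. Bidirectional fit relative to DMSO.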

Experiment [13] can be described thus: APR_HepG2_p53Act_24hr: Apredica 24-hour HepG2 Assay for p53 Activation (AID 2282913).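 Also: p53 protein immunofluorescence averaged per cell in HepG2 with Hoechst nuclei.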 To be noted: high-content imaging, actives raise or lower the signal. Put shortly: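 Fluorescence imaging of formaldehyde-fixed HepG2 cells labelled for p53 and with Hoechst, 24 h after dosing (0.39–200 uM, duplicate wells, 0.5% v/v DMSO). Signal fitted in both directions relative to DMSO.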

Experiment [14] can be described thus: APR_HepG2_CellCycleArrest_72hr: Apredica 72-hour HepG2 Assay for Cell Cycle Arrest (AID 2282914). To be noted: high-content imaging, actives raise or lower the signal. In outline:
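Read-out: nuclear DNA content from Hoechst 33342 high-content imaging (20x, six fields/well) after 3.7% formaldehyde fixation, fitted bidirectionally against DMSO. Treatment was 72 h in HepG2, ten concentrations 0.39–200 uM, duplicate, 0.5% DMSO.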

A short description of experiment [15]: APR_HepG2_CellCycleArrest_1hr: Apredica 1-hour HepG2 Assay for Cell Cycle Arrest (AID 2282666). To be noted: high-content imaging, actives raise or lower the signal. In outline: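 Cell cycle arrest scored from nuclear DNA content (Hoechst 33342) using high-content imaging of fixed HepG2 cells after 1 h treatment across 0.39–200 uM, in duplicate. Gain or loss fitted relative to 0.5% DMSO.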

A short description of experiment [16]: APR_HepG2_MitoMass_1hr: Apredica 1-hour HepG2 Assay for Mitochondrial Mass (AID 2282674). To be noted: high-content imaging, actives raise or lower the signal. Put shortly:
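Mitochondrial mass is taken from MitoTracker Red CMXRos (250 nM, 30 min, pre-fixation) fluorescence imaged at 20x in HepG2 cells. Exposure lasted 1 hr across ten concentrations, 0.39 to 200 uM, 0.5% DMSO; DMSO baseline, bidirectional fitting.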

Experiment [17] can be described thus: APR_HepG2_MitoMembPot_1hr: Apredica 1-hour HepG2 Assay for Mitochondrial Membrane Potential (AID 2282675). To be noted: imaging, actives raise or lower the signal. In outline: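 Mitochondrial membrane potential read as MitoTracker Red CMXRos intensity by automated imaging of fixed HepG2 cells. Dye at 250 nM for 30 min pre-fixation; compounds 0.39 to 200 uM for 1 hour, duplicate wells, 0.5% DMSO.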

The nature of experiment [18]: APR_HepG2_P-H2AX_1hr: Apredica 1-hour HepG2 Assay for H2AX Phosphorylation (AID 2282673). To be noted: high-content imaging, actives raise or lower the signal. Put shortly:
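Phospho-H2A.x immunofluorescence (1:200, FITC secondary) plus Hoechst nuclear stain, quantified by high-content imaging in HepG2 after 1 hr compound exposure. Ten concentrations, 0.39 to 200 uM, in duplicate with 0.5% DMSO; fit both directions against DMSO.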

Experiment [19] is described as follows: APR_HepG2_StressKinase_1hr: Apredica 1-hour HepG2 Assay for Stress Kinase (AID 2282906). To be noted: HepG2 stress kinase (phospho-c-Jun) imaging, actives raise or lower the signal. Put shortly: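 High-content imaging of phospho-c-Jun immunostaining (with Hoechst nuclear identification) after a 1 h exposure of HepG2 cells to 10 concentrations from 0.39 to 200 uM, final DMSO 0.5%. Fitted bidirectionally against DMSO.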

Consider `O=C(O)c1nc(Cl)ccc1Cl`, for which the result in experiment [1], in experiment [2], in experiment [3], in experiment [4], in [5] and in experiment [6] was inactive. Further, the molecule was called inactive in experiment [7], in experiment [8], in experiment [9], in experiment [10], in experiment [11] and in experiment [12]. Further, the molecule was classed as inactive in [13] and in experiment [14].

What is called AC50 is the concentration at which the activity in the assay is half-maximal. `COc1ccc(C(c2ccc(OC)cc2)C(Cl)(Cl)Cl)cc1`: the call in experiment [15], in experiment [4], in experiment [5], in experiment [16], in experiment [6] and in experiment [7] was inactive. Further, the result in [10], in [11], in experiment [12], in [13] and in [14] was inactive. For the same molecule, the AC50 was 10.4 µM (active) and 1.41 µM (active) and 728 nM (active) in [1]; 100 µM (active) in experiment [17]; 60.5 µM (active) in [8]; 69.8 µM (active) in experiment [9].

As to `COC(=O)c1ccccc1C(=O)OC`, the molecule was called inactive in experiment [15], in experiment [1], in experiment [4], in [5], in experiment [6] and in experiment [7]. The call in experiment [8], in experiment [10], in experiment [11], in experiment [12], in experiment [13] and in experiment [14] was inactive.

For the molecule `CCOC(=O)C(Cl)Cc1cc(-n2nc(C)n(C(F)F)c2=O)c(F)cc1Cl` (centres undefined), the molecule was called inactive in experiment [1], in experiment [2], in experiment [3], in experiment [4], in experiment [5] and in experiment [18]. Also, the result in experiment [6], in experiment [7], in experiment [8], in experiment [9], in experiment [10] and in [11] was inactive. Besides, the outcome in experiment [12], in experiment [13] and in experiment [14] was inactive.

`CCc1nn(C)c(C(=O)NCc2ccc(C(C)(C)C)cc2)c1Cl`: the figures for the concentration at half-maximal activity (AC50) in experiment [1], in experiment [19] and in experiment [8] were 18.3 nM (active), 9.39 µM (active) and 86.9 µM (active), respectively. Moreover, the molecule was called inactive in [2], in experiment [4], in experiment [5], in experiment [18], in experiment [16] and in experiment [6]. Also, the result in experiment [7], in experiment [10], in experiment [11], in experiment [12], in experiment [13] and in experiment [14] was inactive.

As to `CC1COC(Cn2cncn2)(c2ccc(Oc3ccc(Cl)cc3)cc2Cl)O1` (centres undefined), the molecule was classed as inactive in experiment [15], in [1], in [4], in [5], in experiment [6] and in experiment [19]. Further, the molecule was called inactive in experiment [7], in experiment [12] and in experiment [13]. Also, the concentration at half-maximal activity (AC50) is 94.7 µM (active) in [8], 94.4 µM (active) in [10], 105 µM (active) in experiment [11] and 64.3 µM (active) in [14].
